Outcome and AC50 data for eight molecules are collected here from PubChem BioAssay (EPA / NIEHS).

The source made the active and inactive calls. How the source made its calls: active means hit-call score of the fitted dose curve at least 0.9, where 1 is the maximum; inactive means score below 0.9.

Holding throughout (conditions): mRNA level, 48 h; actives raise or lower the signal
Read-out in assay [1]: Tumor necrosis factor receptor superfamily member 6 (Homo sapiens) (UniProt P25445)
Kind of assay: LTEA_HepaRG_FAS: Life Technologies and Expression Analysis (LTEA) Assay for Fas cell surface death receptor (FAS) using HepaRG (AID 2283447). The method, boiled down: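 Differentiated HepaRG cells in serum-free induction medium were exposed 48 h to 8 half-log concentrations up to 100 uM in 0.5% DMSO, in duplicate. FAS mRNA was measured by qRT-PCR normalised to ACTB, GAPDH and POLR2A; bidirectional fit versus DMSO.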

Read-out in assay [2]: Fatty acid synthase (Homo sapiens) (UniProt P49327)
Kind of assay: LTEA_HepaRG_FASN: Life Technologies and Expression Analysis (LTEA) Assay for Fatty Acid Synthase (FASN) using HepaRG (AID 2283448). The method, boiled down:
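In human HepaRG cultures, 48 h chemical exposure (up to 100 uM, 0.5% DMSO) preceded TaqMan qRT-PCR of FASN.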

Read-out in assay [3]: Cyclin D2 (CCND2), CCND2 (gene 894)
The assay can be described thus: LTEA_HepaRG_CCND2: Life Technologies and Expression Analysis (LTEA) Assay for Cyclin D2 (CCND2) using HepaRG (AID 2283449).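 Further: CCND2 transcript measured by TaqMan qRT-PCR and normalised to three housekeeping genes.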 The essentials:
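HepaRG, 48 h dosing, 8-pt half-log curve from 100 uM, 0.5% DMSO; duplicate wells. Readout: CCND2 transcript by microfluidic qRT-PCR, housekeeping-normalised; bidirectional fit vs DMSO baseline.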

Read-out in assay [4]: Cyclin Dependent Kinase Inhibitor 1A (CDKN1A), CDKN1A (gene 1026)
The assay can be described thus: LTEA_HepaRG_CDKN1A: Life Technologies and Expression Analysis (LTEA) Assay for Cyclin Dependent Kinase Inhibitor 1A (CDKN1A) using HepaRG (AID 2283450). The method, boiled down: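 Cryopreserved HepaRG cells were plated and cultured 48 h, then switched to serum-free induction medium. Chemicals (eight half-log concentrations, top 100 uM, 0.5% DMSO) were applied for 48 h. Lysates underwent qRT-PCR for CDKN1A with housekeeping normalization.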

Read-out in assay [5]: Cyclin D1 (CCND1), CCND1 (gene 595)
The assay can be described thus: LTEA_HepaRG_CCND1: Life Technologies and Expression Analysis (LTEA) Assay for Cyclin D1 (CCND1) using HepaRG (AID 2283451).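 On AC50: TaqMan qRT-PCR transcript level normalised to ACTB GAPDH and POLR2A housekeeping genes.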 The essentials:
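Human liver HepaRG line; 48 h dosing, 8 conc. ≤100 uM, 0.5% DMSO; TaqMan qRT-PCR mRNA, 3 housekeeping genes; bidirectional curve fit vs DMSO.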

Read-out in assay [6]: catalase (CAT), CAT (gene 847)
Kind of assay: LTEA_HepaRG_CAT: Life Technologies and Expression Analysis (LTEA) Assay for catalase (CAT) using HepaRG (AID 2283452). The method, boiled down:
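HepaRG cells in serum-free induction medium, 0.5% DMSO vehicle, exposed 48 h in duplicate over 8 half-log concentrations from 100 uM. CAT mRNA measured by qRT-PCR, normalized to ACTB, GAPDH, POLR2A; bidirectional fit versus DMSO.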

Read-out in assay [7]: flavin-containing dimethylaniline monooxygenases 3 (FMO3), FMO3 (gene 2328)
Kind of assay: LTEA_HepaRG_FMO3: Life Technologies and Expression Analysis (LTEA) Assay for flavin-containing dimethylaniline monooxygenases 3 (FMO3) using HepaRG (AID 2283453). The essentials: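 Eight-point concentration-response in serum-free HepaRG cultures (top 100 uM, 0.5% DMSO, 48 h). Read-out: FMO3 mRNA level normalized to three endogenous control genes, fitted bidirectionally versus vehicle.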

Read-out in assay [8]: CFLAR gene, CFLAR (gene 8837)
Kind of assay: LTEA_HepaRG_CFLAR: Life Technologies and Expression Analysis (LTEA) Assay for CFLAR gene using HepaRG (AID 2283455). The essentials: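 qRT-PCR read-out (Fluidigm/TaqMan) of CFLAR mRNA, normalized to three housekeeping genes, in differentiated human HepaRG cells after 48 h chemical exposure; 8-point half-log series from 100 uM in 0.5% DMSO; bidirectional curve fitting versus DMSO.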

Read-out in assay [9]: Forkhead box O1 (FOXO1), FOXO1 (gene 2308)
The assay can be described thus: LTEA_HepaRG_FOXO1: Life Technologies and Expression Analysis (LTEA) Assay for Forkhead box O1 (FOXO1) using HepaRG (AID 2283456). The method, boiled down:
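HepaRG, 48 h exposure, 8-pt half-log series from 100 uM in 0.5% DMSO, duplicates; Fluidigm qRT-PCR mRNA, housekeeping-normalised; bidirectional fit vs DMSO baseline.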

Read-out in assay [10]: growth arrest and DNA damage 45 (GADD45A), GADD45A (gene 1647)
The assay can be described thus: LTEA_HepaRG_GADD45A: Life Technologies and Expression Analysis (LTEA) Assay for growth arrest and DNA damage 45 (GADD45A) using HepaRG (AID 2283458). The essentials: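 Eight-point concentration-response in HepaRG cells: 48 h chemical exposure, 0.5% DMSO vehicle, top dose 100 uM. Normalized qRT-PCR mRNA readout with bidirectional fitting relative to DMSO.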

Read-out in assay [11]: Forkhead box O3 (FOXO3), FOXO3 (gene 2309)
Kind of assay: LTEA_HepaRG_FOXO3: Life Technologies and Expression Analysis (LTEA) Assay for Forkhead box O3 (FOXO3) using HepaRG (AID 2283459). The method, boiled down: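 qRT-PCR readout of FOXO3 transcript, normalized to three housekeeping genes (ACTB, GAPDH, POLR2A); gain or loss fitted against 0.5% DMSO vehicle. HepaRG cells, 48 h chemical exposure, 8-point half-log series, top 100 uM.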

Read-out in assay [12]: ABC Transporter (ABCB1), ABCB1 (gene 5243)
Kind of assay: LTEA_HepaRG_ABCB1: Life Technologies and Expression Analysis (LTEA) Assay for ABC Transporter (ABCB1) using HepaRG (AID 2283460). The method, boiled down: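 HepaRG, 48 h exposure, 8-pt half-log series from 100 uM, 0.5% DMSO vehicle, duplicates. Readout: ABCB1 transcript by Fluidigm TaqMan qRT-PCR, housekeeping-normalized; bidirectional curve fit vs DMSO baseline.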

Read-out in assay [13]: growth arrest and DNA damage 45 (GADD45B), GADD45B (gene 4616)
Kind of assay: LTEA_HepaRG_GADD45B: Life Technologies and Expression Analysis (LTEA) Assay for growth arrest and DNA damage 45 (GADD45B) using HepaRG (AID 2283461). The essentials: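 Values are bidirectional concentration-response fits against 0.5% DMSO controls. Underlying data: qRT-PCR mRNA levels in human HepaRG liver cells treated 48 h in serum-free induction medium, eight concentrations topping at 100 uM.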

Read-out in assay [14]: ABC Transporter (ABCC3), ABCC3 (gene 8714)
Kind of assay: LTEA_HepaRG_ABCC3: Life Technologies and Expression Analysis (LTEA) Assay for ABC Transporter (ABCC3) using HepaRG (AID 2283462). The essentials:
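Differentiated HepaRG liver cells receive test chemicals at eight concentrations (max 100 uM) for 48 h. Expression of ABCC3 is quantified by qRT-PCR against ACTB, GAPDH and POLR2A, and activity is fitted in both directions against the DMSO control.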

Read-out in assay [15]: Cytochrome P450 (CYP1A1), CYP1A1 (gene 1543)
Kind of assay: LTEA_HepaRG_CYP1A1: Life Technologies and Expression Analysis (LTEA) Assay for Cytochrome P450 (CYP1A1) using HepaRG (AID 2283454). The method, boiled down:
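Induction of CYP1A1 mRNA in a human hepatic cell line was measured 48 h after dosing, with 1 mM phenobarbital as induction positive control and 0.5% DMSO vehicle as baseline for bidirectional curve fitting.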

Sequence of Fatty acid synthase (Homo sapiens) (P49327 whole entry, looked up): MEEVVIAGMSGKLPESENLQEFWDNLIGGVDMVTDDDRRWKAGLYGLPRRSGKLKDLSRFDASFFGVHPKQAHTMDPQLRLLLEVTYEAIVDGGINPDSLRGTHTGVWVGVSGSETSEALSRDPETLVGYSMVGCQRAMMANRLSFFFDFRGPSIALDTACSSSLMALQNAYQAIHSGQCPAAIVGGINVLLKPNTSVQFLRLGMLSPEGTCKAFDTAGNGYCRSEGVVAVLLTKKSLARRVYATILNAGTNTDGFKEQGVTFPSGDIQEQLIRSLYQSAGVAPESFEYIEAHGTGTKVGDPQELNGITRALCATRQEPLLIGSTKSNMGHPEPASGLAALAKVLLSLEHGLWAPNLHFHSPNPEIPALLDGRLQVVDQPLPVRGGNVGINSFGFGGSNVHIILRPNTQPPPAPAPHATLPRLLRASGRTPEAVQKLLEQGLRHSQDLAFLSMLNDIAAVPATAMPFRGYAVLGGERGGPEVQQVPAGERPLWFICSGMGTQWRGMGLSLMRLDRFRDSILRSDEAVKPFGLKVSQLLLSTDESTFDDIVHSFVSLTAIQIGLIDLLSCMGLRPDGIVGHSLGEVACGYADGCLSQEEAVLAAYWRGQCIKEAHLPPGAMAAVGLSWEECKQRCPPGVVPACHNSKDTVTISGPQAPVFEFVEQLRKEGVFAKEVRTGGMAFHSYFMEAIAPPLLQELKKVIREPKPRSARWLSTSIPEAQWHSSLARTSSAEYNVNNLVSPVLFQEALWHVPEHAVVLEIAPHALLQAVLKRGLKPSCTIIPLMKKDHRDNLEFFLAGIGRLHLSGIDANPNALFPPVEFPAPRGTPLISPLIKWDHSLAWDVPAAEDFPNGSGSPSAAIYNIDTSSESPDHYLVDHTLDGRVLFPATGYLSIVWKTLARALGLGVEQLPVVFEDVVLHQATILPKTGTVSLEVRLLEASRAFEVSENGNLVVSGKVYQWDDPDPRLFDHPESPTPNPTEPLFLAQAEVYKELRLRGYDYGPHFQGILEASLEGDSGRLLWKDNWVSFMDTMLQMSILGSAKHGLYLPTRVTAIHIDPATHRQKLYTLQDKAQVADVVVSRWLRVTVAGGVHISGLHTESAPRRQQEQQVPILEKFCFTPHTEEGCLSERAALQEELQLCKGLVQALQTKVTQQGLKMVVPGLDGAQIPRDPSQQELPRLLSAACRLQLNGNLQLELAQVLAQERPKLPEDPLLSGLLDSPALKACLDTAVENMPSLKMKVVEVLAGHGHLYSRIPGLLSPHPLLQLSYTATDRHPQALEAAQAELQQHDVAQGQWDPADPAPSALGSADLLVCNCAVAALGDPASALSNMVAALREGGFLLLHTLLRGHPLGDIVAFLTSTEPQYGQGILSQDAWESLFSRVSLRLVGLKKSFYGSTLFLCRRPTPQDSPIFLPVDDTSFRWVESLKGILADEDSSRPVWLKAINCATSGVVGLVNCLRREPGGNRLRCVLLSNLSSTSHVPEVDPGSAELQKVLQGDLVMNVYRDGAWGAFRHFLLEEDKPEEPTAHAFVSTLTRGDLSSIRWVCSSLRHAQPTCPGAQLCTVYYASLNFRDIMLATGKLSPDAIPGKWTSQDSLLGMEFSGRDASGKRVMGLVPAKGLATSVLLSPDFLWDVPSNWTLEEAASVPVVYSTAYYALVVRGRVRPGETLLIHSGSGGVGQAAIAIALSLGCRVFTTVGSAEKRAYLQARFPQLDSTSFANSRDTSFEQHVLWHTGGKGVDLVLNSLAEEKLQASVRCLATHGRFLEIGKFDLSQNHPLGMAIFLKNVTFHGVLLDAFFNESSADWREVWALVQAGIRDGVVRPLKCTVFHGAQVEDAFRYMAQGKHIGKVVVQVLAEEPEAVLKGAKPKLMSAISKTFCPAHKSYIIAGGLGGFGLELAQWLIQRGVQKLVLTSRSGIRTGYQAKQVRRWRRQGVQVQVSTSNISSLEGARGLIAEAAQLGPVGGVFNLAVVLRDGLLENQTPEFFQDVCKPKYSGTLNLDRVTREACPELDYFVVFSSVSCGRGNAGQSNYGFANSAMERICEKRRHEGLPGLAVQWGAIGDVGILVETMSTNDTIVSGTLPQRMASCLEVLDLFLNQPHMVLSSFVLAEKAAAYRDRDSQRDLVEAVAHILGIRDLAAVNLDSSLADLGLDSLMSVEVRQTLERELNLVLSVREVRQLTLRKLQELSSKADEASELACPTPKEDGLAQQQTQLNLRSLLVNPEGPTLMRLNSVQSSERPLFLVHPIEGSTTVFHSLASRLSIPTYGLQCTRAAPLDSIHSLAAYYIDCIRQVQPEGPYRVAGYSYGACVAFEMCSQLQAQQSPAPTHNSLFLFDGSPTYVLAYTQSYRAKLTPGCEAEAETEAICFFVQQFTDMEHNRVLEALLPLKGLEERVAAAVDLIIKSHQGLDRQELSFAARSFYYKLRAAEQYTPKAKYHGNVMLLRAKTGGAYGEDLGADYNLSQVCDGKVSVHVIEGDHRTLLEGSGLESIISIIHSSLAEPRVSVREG

For `CC(C)=CCC/C(C)=C\CO`, the molecule was called inactive in assay [1], in assay [2], in assay [3], in assay [4], in assay [5] and in [6]. Further, the call in [7], in [8], in [9], in assay [10], in assay [11] and in [12] was inactive. Also, the molecule was called inactive in assay [13] and in assay [14].
In the case of `CC(O)CN(CCN(CC(C)O)CC(C)O)CC(C)O` (stereo not drawn), the molecule was called inactive in [1], in assay [3], in assay [4], in assay [6], in assay [7] and in assay [8]. Further, the outcome in [9], in [10], in assay [13] and in [14] was inactive. Also, the AC50 is 12.4 µM (active) in assay [2], 12.5 µM (active) in [5], 50 µM (active) in assay [15] and 12.4 µM (active) in assay [11].
With `CC1(C)C(=O)N(Br)C(=O)N1Br`, the molecule was called inactive in assay [1], in [2], in assay [3], in assay [4], in assay [5] and in assay [6]. Further, the outcome in assay [7], in [8], in assay [9], in [10], in assay [11] and in assay [12] was inactive. For the same molecule, the call in [13] and in assay [14] was inactive. Besides, in assay [15], the AC50 was 36.8 µM (active).
Consider `C1=CCCC=CCCC=CCC1`, for which the outcome in [1], in assay [2], in [3], in assay [4], in assay [5] and in [6] was inactive. Besides, the call in [7], in assay [15], in assay [8], in assay [9], in assay [10] and in assay [11] was inactive. Also, the call in assay [12], in assay [13] and in assay [14] was inactive.
As for `CC(C)CCCCCCCOC(=O)CCCCC(=O)OCCCCCCCC(C)C`, the call in [1], in assay [2], in [3], in assay [4], in assay [5] and in [6] was inactive. Also, the molecule was called inactive in assay [7], in assay [8], in [9], in assay [10], in assay [11] and in assay [12]. In addition, the call in [13] and in assay [14] was inactive. For the same molecule, the AC50 in assay [15] was 50 µM (active).
Regarding `CNCc1ccc(NC(=O)c2c[nH]c3c2C(=O)CCC3)cc1`, the result in assay [1], in assay [2], in assay [3], in [4], in [5] and in assay [6] was inactive. The molecule was classed as inactive in assay [7], in assay [8], in assay [9], in assay [10], in assay [11] and in assay [12]. For the same molecule, the call in [13] and in assay [14] was inactive. For the same molecule, the concentration at half-maximal activity (AC50) in [15] was 73.8 µM (active).
Regarding `CC/C(=C\C(=N/O)C(N)=O)C(C)[N+](=O)[O-]` (stereo not drawn), the molecule was called inactive in [1], in [2], in assay [3], in [4], in [5] and in assay [6]. Further, the molecule was called inactive in assay [7], in assay [8], in assay [9], in assay [10], in assay [11] and in [12]. For the same molecule, the call in assay [13] and in assay [14] was inactive. Also, the AC50 in [15] was 31.9 µM (active).
Turning to `COCCOCCOCCOC`, the result in assay [1], in assay [2], in assay [3], in assay [4], in assay [5] and in assay [6] was inactive. For the same molecule, the result in assay [7], in [15], in [8], in assay [9], in assay [10] and in assay [11] was inactive. The molecule was classed as inactive in [12], in assay [13] and in assay [14].
